From PubChem BioAssay (NCATS)
Records with an inconclusive call do not appear. A number with no mark means an inactive call. Calls of active or inactive are those of the source. Calls come from the whole dose curve; as a rule, active = well fitted curve in the direction sought with a large enough effect; inconclusive = small, poorly fitted or top-dose-only effect, or another doubt; inactive = no such curve, though single readings can be large; an effect the other way counts as inactive or inconclusive.

Columns and labels:
[1] = qHTS of pediatric cancer cell lines to identify multiple opportunities for drug repurposing: Primary screen for BT-37 cells (AID 1347094); settings: BT-37 viability, CellTiter-Glo luminescence, 48 h; series mostly up to 57.3 µM; note: potency is the fitted concentration of half-maximal effect
Outline: (§1)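 ATP-based luminescence (CellTiter-Glo) quantifies viability after a 48-hour exposure. Compounds are dosed across 8 or 11 final concentrations; DMSO and 2.3 µM bortezomib serve as controls.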

[2] = qHTS of pediatric cancer cell lines to identify multiple opportunities for drug repurposing: Primary screen for NB-EBc1 cells (AID 1347095); settings: NB-EBc1 neuroblastoma viability, CellTiter-Glo luminescence, 48 h; series mostly up to 46 µM; note: potency is the fitted concentration of half-maximal effect
Outline: as §1

[3] = qHTS of pediatric cancer cell lines to identify multiple opportunities for drug repurposing: Primary screen for Saos-2 cells (AID 1347097); settings: Saos-2 viability, CellTiter-Glo ATP luminescence, 48 h; series mostly up to 46 µM; note: nearly all actives have a fitted effect of over 40% in size; note: potency is the fitted concentration of half-maximal effect
Outline: as §1

[4] = qHTS of pediatric cancer cell lines to identify multiple opportunities for drug repurposing: Primary screen for SK-N-SH cells (AID 1347098); settings: SK-N-SH viability, CellTiter-Glo luminescence, 48 h; series mostly up to 57 µM; note: nearly all actives have a fitted effect of over 65% in size; note: potency is the fitted concentration of half-maximal effect
Outline: (§2)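 Cells (500-1,000/well) rested 5 h, then received compounds for 48 h; metabolically active cells were measured by CellTiter-Glo luminescence. Final concentrations spanned up to 46 µM (MIPE, 11-point) or 0.59 nM-46 µM (NPC, 8-point) in primary screens, 11-point in follow-ups.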

[5] = qHTS of pediatric cancer cell lines to identify multiple opportunities for drug repurposing: Primary screen for NB1643 cells (AID 1347099); settings: NB1643 neuroblastoma viability, CellTiter-Glo luminescence, 48 h; series mostly up to 46 µM; note: nearly all actives have a fitted effect of over 50% in size; note: potency is the fitted concentration of half-maximal effect
Outline: as §1

[6] = qHTS of pediatric cancer cell lines to identify multiple opportunities for drug repurposing: Primary screen for LAN-5 cells (AID 1347100); settings: LAN-5 neuroblastoma viability, CellTiter-Glo luminescence, 48 h; series mostly up to 46 µM; note: potency is the fitted concentration of half-maximal effect
Outline: (§3)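 Cells (500-1,000/well) in growth media were settled 5 h at 37 degrees C, then given compounds for 48 h. Viability was read as CellTiter-Glo luminescence. Primary runs used MIPE at 11 points (0.78 nM-46 µM) and NPC at 8 points (0.59 nM-46 µM); follow-ups used 11 points.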

[7] = qHTS of pediatric cancer cell lines to identify multiple opportunities for drug repurposing: Primary screen for BT-12 cells (AID 1347101); settings: BT-12 viability, CellTiter-Glo luminescence, 48 h; series mostly up to 57.3 µM; note: nearly all actives have a fitted effect of over 25% in size; note: potency is the fitted concentration of half-maximal effect
Outline: as §2

[8] = qHTS of pediatric cancer cell lines to identify multiple opportunities for drug repurposing: Primary screen for Rh18 cells (AID 1347102); settings: Rh18 rhabdomyosarcoma viability, CellTiter-Glo luminescence, 48 h; series mostly up to 46 µM; note: nearly all actives have a fitted effect of over 65% in size; note: potency is the fitted concentration of half-maximal effect
Outline: as §3

[9] = qHTS of pediatric cancer cell lines to identify multiple opportunities for drug repurposing: Primary screen for OHS-50 cells (AID 1347103); settings: OHS-50 osteosarcoma viability, CellTiter-Glo luminescence, 48 h; series mostly up to 57.3 µM; note: nearly all actives have a fitted effect of over 40% in size; note: potency is the fitted concentration of half-maximal effect
Outline: as §2

[10] = qHTS of pediatric cancer cell lines to identify multiple opportunities for drug repurposing: Primary screen for RD cells (AID 1347104); settings: RD rhabdomyosarcoma viability, CellTiter-Glo luminescence, 48 h; series mostly up to 46 µM; note: nearly all actives have a fitted effect of over 55% in size; note: potency is the fitted concentration of half-maximal effect
Outline: as §1

[11] = qHTS of pediatric cancer cell lines to identify multiple opportunities for drug repurposing: Primary screen for MG 63 (6-TG R) cells (AID 1347105); settings: MG 63 (6-TG R) viability, CellTiter-Glo, 48 h; series mostly up to 46 µM; note: nearly all actives have a fitted effect of over 50% in size; note: potency is the fitted concentration of half-maximal effect
Outline: as §1

[12] = qHTS of pediatric cancer cell lines to identify multiple opportunities for drug repurposing: Primary screen for control Hh wild type fibroblast cells (AID 1347106); settings: Hh wild-type fibroblast viability, CellTiter-Glo luminescence, 48 h; series mostly up to 46 µM;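 note: a drop in luminescence marks cytotoxicity and a rise apparent proliferation; nearly all actives have a fitted effect of over 55% in size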
Outline: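 Viability after 48 h compound treatment at 37C, 500-1,000 cells/well, read as ATP luminescence with CellTiter-Glo. Primary screens used 11-point (MIPE, 0.78 nM-46 µM) or 8-point (NPC, 0.59 nM-46 µM) final concentrations; follow-up screens used 11-point dilutions.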

[13] = qHTS of pediatric cancer cell lines to identify multiple opportunities for drug repurposing: Primary screen for Rh41 cells (AID 1347108); settings: Rh41 rhabdomyosarcoma viability, CellTiter-Glo luminescence, 48 h; series mostly up to 46 µM; note: nearly all actives have a fitted effect of over 70% in size; note: potency is the fitted concentration of half-maximal effect
Outline: as §1

[14] = qHTS of pediatric cancer cell lines to identify multiple opportunities for drug repurposing: Confirmatory screen for SK-N-MC cells (AID 1347111); settings: SK-N-MC cell viability; series mostly up to 45.9 µM;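 note: cells exposed to compound for 48 h before the readout; nearly all actives have a fitted effect of over 70% in size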; note: potency is the fitted concentration of half-maximal effect
Outline: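 Metabolically active cells were quantified by ATP-dependent luminescence (CellTiter-Glo, 15 min at room temperature) following 48 h treatment. Cells had been plated at 500-1,000 per well and settled for 5 h beforehand.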

[15] = qHTS of pediatric cancer cell lines to identify multiple opportunities for drug repurposing: Confirmatory screen for LAN-5 cells (AID 1347113); settings: LAN-5 neuroblastoma cell viability; series mostly up to 45.9 µM; note: nearly all actives have a fitted effect of over 65% in size; note: potency is the fitted concentration of half-maximal effect
Outline: as §3

[16] = qHTS of pediatric cancer cell lines to identify multiple opportunities for drug repurposing: Primary screen for Rh30 cells (AID 1347107); settings: Rh30 rhabdomyosarcoma viability, CellTiter-Glo luminescence, 48 h; series mostly up to 46 µM; note: nearly all actives have a fitted effect of over 75% in size
Outline: as §3

[17] = qHTS of pediatric cancer cell lines to identify multiple opportunities for drug repurposing: Confirmatory screen for A673 cells (AID 1347110); settings: A673 Ewing sarcoma cell viability; series mostly up to 45.9 µM;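 note: cells exposed to compound for 48 h before the viability read; nearly all actives have a fitted effect of over 65% in size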; note: potency is the fitted concentration of half-maximal effect
Outline: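 Concentration-response curves came straight from titrations: 11 points (0.78 nM to 46 µM) for MIPE and several concentrations (0.59 nM to 46 µM) for NPC in primary, 11 points in follow-up. Readout: ATP luminescence at 48 h.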

[18] = qHTS of pediatric cancer cell lines to identify multiple opportunities for drug repurposing: Confirmatory screen for BT-12 cells (AID 1347112); settings: BT-12 rhabdoid tumor cells, viability; series mostly up to 45.9 µM; note: nearly all actives have a fitted effect of over 55% in size
Outline: as §3

[19] = qHTS of pediatric cancer cell lines to identify multiple opportunities for drug repurposing: Primary screen for U-2 OS cells (AID 1347096); settings: U-2 OS viability, CellTiter-Glo luminescence, 48 h; series mostly up to 46 µM; note: nearly all actives have a fitted effect of over 50% in size
Outline: as §3

[20] = qHTS of pediatric cancer cell lines to identify multiple opportunities for drug repurposing: Confirmatory screen for NB1643 cells (AID 1347109); settings: NB1643 neuroblastoma cell viability; series mostly up to 45.9 µM; note: nearly all actives have a fitted effect of over 45% in size; note: potency is the fitted concentration of half-maximal effect
Outline: as §3

SMILES | Potency [1] | Potency [2] | Potency [3] | Potency [4] | Potency [5] | Potency [6] | Potency [7] | Potency [8] | Potency [9] | Potency [10] | Potency [11] | Potency [12] | Potency [13] | Potency [14] | Potency [15] | Potency [16] | Potency [17] | Potency [18] | Potency [19] | Potency [20]
CCCCCCCCc1ccc(CCC(N)(CO)CO)cc1 | 21.7 µM (active) | 16.6 µM (active) | 18.7 µM (active) | 34.1 µM (active) | 18.7 µM (active) | 26.4 µM (active) | 21.7 µM (active) | 16.6 µM (active) | 15.3 µM (active) | 8.33 µM (active) | 18.7 µM (active) | inactive | 18.7 µM (active) | – | – | – | – | – | – | –
CC(C)NC[C@@H](C(=O)N1CCN(c2ncnc3c2[C@H](C)C[C@H]3O)CC1)c1ccc(Cl)cc1 | 4.32 µM (active) | 0.833 µM (active) | 6.62 µM (active) | 12.1 µM (active) | 3.32 µM (active) | 2.96 µM (active) | 24.3 µM (active) | 5.9 µM (active) | 0.193 µM (active) | 1.18 µM (active) | 3.72 µM (active) | – | – | 2.93 µM (active) | 2.93 µM (active) | – | – | – | – | –
C[N+]1(C)[C@@H]2C[C@@H](OC(=O)C(O)(c3cccs3)c3cccs3)C[C@H]1[C@@H]1O[C@@H]12 | inactive | inactive | inactive | inactive | inactive | inactive | inactive | inactive | inactive | inactive | inactive | inactive | inactive | – | – | inactive | – | – | – | –
O=C(C=CC=Cc1ccc2c(c1)OCO2)N1CCCCC1 | inactive | inactive | inactive | inactive | inactive | inactive | inactive | inactive | inactive | inactive | inactive | inactive | inactive | 8.27 µM (active) | – | inactive | 16.5 µM (active) | inactive | – | –
CC(=O)O[C@]1(C(C)=O)CC[C@H]2[C@@H]3C=C(C)C4=CC(=O)CC[C@]4(C)[C@@H]3CC[C@@]21C | 4.32 µM (active) | 2.35 µM (active) | 11.8 µM (active) | 3.04 µM (active) | 2.64 µM (active) | 5.9 µM (active) | 15.3 µM (active) | 13.2 µM (active) | – | – | – | – | – | – | – | inactive | – | – | – | –
COC(=O)[C@H](CCCN=C(N)N)NS(=O)(=O)c1ccc(C)cc1 | inactive | inactive | – | – | inactive | – | inactive | inactive | – | inactive | inactive | inactive | inactive | – | – | inactive | – | – | inactive | –
COc1ccc(C=Cc2cc(OC)c(OC)c(OC)c2)cc1NC(=O)[C@H](N)CO | 0.0172 µM (active) | 0.001 µM (active) | 0.0105 µM (active) | inactive | – | – | 0.0086 µM (active) | inactive | 0.0137 µM (active) | 0.0066 µM (active) | – | – | – | 0.117 µM (active) | 0.414 µM (active) | inactive | 0.104 µM (active) | – | – | –
C[C@]12CCC(=O)C=C1[C@@H]1CC1[C@H]1[C@H]3[C@@H]4C[C@H]4[C@@]4(CCC(=O)O4)[C@@]3(C)CC[C@H]12 (stereo partly drawn) | inactive | inactive | inactive | inactive | inactive | – | – | inactive | 19.3 µM (active) | inactive | inactive | inactive | inactive | – | – | inactive | – | – | – | –
CCc1c(O)cc(O)c(C(=O)c2ccc(OCCN3CCOCC3)c(OC)c2)c1CC(=O)N(CCOC)CCOC | 1.09 µM (active) | 4.18 µM (active) | – | 6.81 µM (active) | 0.935 µM (active) | – | – | 1.32 µM (active) | – | 0.526 µM (active) | – | – | 1.18 µM (active) | – | – | – | – | – | inactive | –
Cn1cc(C2=C(c3c4n(c5ccccc35)CCC(CN)C4)C(=O)NC2=O)c2ccccc21 (stereo not drawn) | 27.3 µM (active) | 18.7 µM (active) | 18.7 µM (active) | 24.1 µM (active) | 26.4 µM (active) | 26.4 µM (active) | 27.3 µM (active) | – | 24.3 µM (active) | 29.6 µM (active) | – | inactive | 23.5 µM (active) | – | – | – | – | – | – | –
C[C@@H](Oc1ccc2[nH]nc(C=Cc3cnn(CCO)c3)c2c1)c1c(Cl)cncc1Cl | 24.3 µM (active) | 0.0935 µM (active) | – | 0.681 µM (active) | – | – | 17.2 µM (active) | – | 7.69 µM (active) | 18.7 µM (active) | 18.7 µM (active) | – | 14.8 µM (active) | 2.61 µM (active) | 0.827 µM (active) | – | 1.31 µM (active) | – | inactive | 0.657 µM (active)
Cc1[nH]c(C=C2C(=O)Nc3ccccc32)c(C)c1CCC(=O)O | 0.863 µM (active) | 0.148 µM (active) | 3.32 µM (active) | 0.541 µM (active) | 3.32 µM (active) | 0.132 µM (active) | 7.69 µM (active) | 23.5 µM (active) | 1.22 µM (active) | 18.7 µM (active) | – | inactive | – | inactive | inactive | – | inactive | – | – | inactive
